# High-throughput results as filed in PubChem BioAssay.
# Pf growth 96h – inhibits malaria parasite growth, 96 h; P. falciparum luciferase reporter growth, 96 h; Potency, µM (series often up to 28.7 µM), usual class: inhibitors; 6.9% of 320,000 active
#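 Delayed-death screen, second-generation endpoint: infected erythrocytes, 2% hematocrit, 0.05% parasitemia final; 96 hours at 37 C, 5% CO2; luciferase detection reagent; luminescence decrease equals reduced growth.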
# SARS PLpro yeast – SARS-CoV PLP inhibition in yeast; S. cerevisiae expressing SARS-CoV PLpro, growth rescue; Potency, µM (titrated, usually from 32.9 µM), usual class: activators; 0.19% of 330,000 active; calls by dose curve; further: nearly all actives have a fitted effect of over 55% in size
# Sm TGR inh – S. mansoni TGR enzyme inhibition; Q962Y6; AID 485364; 3% of 360,000 active; purified TGR, DTNB reduction, TNB absorbance 405 nm; Potency, µM (series often up to 114 µM), usual class: inhibitors; further: nearly all actives have a fitted effect of over 60% in size
#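 First, TGR (20 nM dispensed) and NADPH were mixed with compound. Second, a 15 min room-temperature incubation followed. Third, further NADPH and then DTNB were added to start the reaction. Finally, TNB absorbance was monitored kinetically.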
# HCV inhibitor – blocks hepatitis C virus; Huh7.5.1 HCVcc-Cre infection, luciferase reporter, 44 h; Potency, µM (doses to about 41.8 µM), usual class: inhibitors; 3.4% of 340,000 active
#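 Infectious HCVcc-Cre (~0.5 moi) was added to cells just after compound, with cells seeded 4 h earlier at 1,000 per well. Luciferase activity after 44 h culture reported infection; substrate was incubated 15 min at room temperature before reading.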
# Pf growth 48h – P. falciparum growth inhibition at 48 hours (one generation); P. falciparum luciferase growth in erythrocytes, 48 h; Potency, µM (top dose mostly 28.7 µM), usual class: inhibitors; 5.9% of 310,000 active
#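 Read-out is firefly luciferase luminescence from an integrated reporter in P. falciparum, so falling signal marks reduced parasite growth. Infected erythrocytes were at 2% hematocrit and 0.1% parasitemia (final) in Albumax-supplemented RPMI 1640.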
# HCMV inh – inhibitors of human cytomegalovirus; HFF cells, HCMV-luciferase reporter, 72 h; stronger effect = lower value; activity change, negative = inhibition, % at 57.5 µM; 4.5% of 410,000 active; in the data active means activity change below about -60%; inconclusive means no clear call, values can overlap the other calls; inactive means above about -39%
#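 Inhibition of viral replication was scored as loss of reporter luminescence in HFFs infected with HCMV-luciferase (MOI 1 PFU/cell) for 72 h; compounds tested at 2 doses, normalized to buffer and Salinomycin controls.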
# Hits are given with their value; i = inactive; ? = inconclusive; nt = not tested or not shown; [ ] = dose if it differs, or a comment. Only some compounds are listed: those with a hit (about 15% of all), similar ones and a draw of the others. Unless noted, the call rests on the fitted dose curve; in most records, active means well fitted curve in the direction sought with a large enough effect; inconclusive means small, poorly fitted or top-dose-only effect, or another doubt; inactive means no such curve, though single readings can be large; an effect the other way counts as inactive or inconclusive.
SMILES,Pf growth 96h,SARS PLpro yeast,Sm TGR inh,HCV inhibitor,Pf growth 48h,HCMV inh
COc1ccc(C(=O)N/C(=C/c2ccco2)C(=O)NCc2ccco2)cc1,i,i,?,i,i,i
COc1ccc(Cl)cc1NC(=O)CN(C)C(=O)c1ccc(N2CCCCC2)c([N+](=O)[O-])c1,?,nt,i,?,13µM,?
COc1cccc(C(C#N)NCCCNC(C#N)c2cccc(OC)c2OC)c1OC (stereo unspecified),nt,nt,nt,i,nt,i
CCOc1cc(CNCCc2c[nH]c3ccccc23)cc(Cl)c1OCC(N)=O,4.7µM,i,i,?,?,i
CC(=O)N1CCc2cc(CNC(=O)Nc3cc(Cl)ccc3C)ccc21,nt,nt,i,nt,nt,i
COc1ccc(C(=O)NCCCc2nc3ccccc3n2Cc2ccccc2C)cc1OC,9.28µM,i,i,?,?,i
Cc1ccc(OCCCn2cc(C#N)c3ccccc32)cc1,i,i,i,i,i,i
CCOC(=O)N1CCC(N2CCN(Cc3ccccc3)C(CCO)C2)CC1 (stereo unspecified),?,i,16µM,i,i,i
COc1cc(C2C(C(=O)OC(C)C)=C(C)Nc3[nH]c(=O)[nH]c(=O)c32)ccc1O (stereo unspecified),i,i,i,i,i,i
Cc1ccc(NC2=NC3(CCCCC3)N=C(N)N2)c(C)c1,8.3µM,i,i,i,?,i
CN(CC(=O)Nc1cccc(F)c1)C(=O)/C=C/c1cn(Cc2ccccc2)nc1-c1cccnc1,10µM,i,i,?,?,i
CCCOC(=O)C1[C@H]2C(=O)N(Cc3ccco3)C[C@]23C=C[C@H]1O3 (stereo partly specified),i,i,25µM,i,i,i
CC(C)[C@H](NS(=O)(=O)c1ccccc1)C(=O)OCC(=O)N1N=C(c2ccc(Cl)cc2)CC1c1ccco1 (stereo partly specified),?,i,i,?,?,i
CC1Nc2ncnc(N3CCc4ccccc4C3)c2N(Cc2ccc(Cl)cc2)C1=O (stereo unspecified),5.2µM,i,i,i,13µM,nt
COCCNC(=O)C1(C)CCN(C(=O)c2ccc3ccccc3n2)C1 (stereo unspecified),nt,nt,nt,nt,nt,i
CC1CCN(C(=O)/C(=C\c2cccs2)NC(=O)c2ccccc2)CC1,i,i,4µM,i,i,i
C=C1[C@H]2O[C@H]2[C@@H](OC(C)=O)[C@@]2(C)[C@@H](OC(C)=O)C[C@@H](OC(C)=O)[C@@](C)(O)[C@@H]2[C@@H](OC(C)=O)[C@@]2(O)[C@@H](C)C(=O)O[C@H]2[C@H]1Cl,nt,nt,nt,i[8.37 µM],nt,i
COc1ccccc1/C=C1\SC(=O)N(CC(=O)NCCCn2ccnc2)C1=O,?,nt,i,i,11.7µM,?
CC(=O)Nc1ccccc1Nc1cc(C#N)c(C#N)cc1[N+](=O)[O-],7.38µM,i,i,?,?,i
COc1ccc(OC)c(C2=NS(=O)(=O)N(C)C(C(=O)NCc3ccco3)=C2)c1,?,i,i,i,i,i
Cc1c(N=Nc2c(O)[nH]c(=O)[nH]c2=O)c(=O)n(-c2ccccc2)n1C,i[5.75 µM],i,i,i,i,i
CCOC(=O)CNC(=O)CSc1nc(-c2ccc(OC)cc2)ns1,i,i,i,?,i,i
Cc1ccccc1COc1cccc(/C=N/NC(=O)c2nnn(-c3nonc3N)c2C)c1,i,i,i,?,?,?
COc1ccc(C(=O)c2c3ccccc3[n+]([O-])n2Cc2ccc(C(N)=O)cc2)cc1,6.57µM,i,i,i,?,i
COc1ccc(C(C(=O)NC2CCCCC2)N(C(=O)c2ccco2)c2ccc(-n3cnnn3)c(C)c2)cc1 (stereo unspecified),nt,nt,nt,i,nt,i
SMILES,Pf growth 96h,SARS PLpro yeast,Sm TGR inh,HCV inhibitor,Pf growth 48h,HCMV inh
CCOc1ccc(S(=O)(=O)N2CCN(C(=O)c3cc(C4CC4)nn3-c3ccccc3)CC2)cc1,?,i,i,?,4.7µM,i
CCc1ccc(NCc2cc3cc(OC)c(OC)cc3n(CC(=O)Nc3cc(C)ccc3C)c2=O)cc1,nt,nt,i,nt,nt,i
O=C(Cn1cc(SCc2cccc(Cl)c2)c2ccccc21)N1CCOCC1,i,i,i,i,i,i
CC(C)(c1ccccc1)c1ccc(OCCCN2CCNCC2)cc1,?,i,nt,8.9µM,?,-88
CC1CCCCC1NC(=O)CC1Oc2ccccc2NC1=O (stereo unspecified),i,i,i,i,nt,-66.3
CCOC(=O)c1sc(=S)n(-c2ccc(Cl)cc2)c1SC,0.93µM,i,i,i,?,i
CC(=O)c1ccc(NC(=O)c2ccc(-c3nc(CSc4ccc(C)cc4)c(C)o3)cc2)cc1,nt,nt,i,nt,nt,i
O=C(O)/C=C/c1cn(Cc2ccccc2)nc1-c1cccnc1,i,i,i,i,i,i
CCCC(=O)Nc1cccc(S(=O)(=O)N(C)c2ccccc2)c1,i,i,i,?,i,i
CCOC(=O)N1CCN(c2ccc(S(=O)(=O)N3CCC(C)CC3)cc2[N+](=O)[O-])CC1,9.3µM,i,i,?,10µM,i
Cc1ccc(C2C(C(=O)c3cc4ccccc4o3)=C(O)C(=O)N2CCN2CCOCC2)o1 (stereo unspecified),i,i,22µM,i,i,i
Cc1ccc(-c2nc(Nc3ccc(O)cc3)c3ccccc3n2)cc1,i,i,i,7.08µM,nt,i
O=C(COC(=O)Cc1c(F)cccc1Cl)NCc1ccc2c(c1)OCO2,nt,i,nt,i,nt,i
CCOC(=O)c1c(N)c2cc([N+](=O)[O-])ccc2n1C,i,i,i,i,i,i
COc1ccc(N2C(=O)CSC23C(=O)N2c4c(cccc43)C(C)=CC2(C)C)cc1 (stereo unspecified),7.38µM,i,i,?,nt,i
Cc1cccc(Cn2cc3c(=O)n(CC(=O)Nc4ccc(C)c(F)c4)nc-3c3cc(F)ccc32)c1,nt,nt,i,nt,nt,i
Cc1cccc(CN2CCCC(C(=O)Nc3ccccc3Oc3cccnc3)C2)c1 (stereo unspecified),i,i,i,i,9.3µM,i
O=C(c1ccc(N2CCN(C(=O)c3ccccc3Br)CC2)cc1)c1cccc(F)c1,9.3µM,i,i,?,?,?
COc1cc(C)ccc1OCC(=O)NC1CCCCCC1,i,i,i,i,i,i
CS(=O)(=O)c1ccc(-c2nccc3[nH]nc(-c4cccc(F)c4)c23)cc1,nt,nt,nt,nt,nt,i
COC(=O)C(c1ccc(Br)cc1)(c1cn(C)c2ccccc12)C(Nc1ccccc1)c1ccccc1 (stereo unspecified),nt,nt,nt,nt,nt,-79
N#Cc1c(-c2ccccc2)cc(-c2ccc3c(c2)OCO3)[nH]c1=O,i,i,i,i,i,i
CCOc1ccc(C(=O)Nc2c(C(=O)c3ccccc3)oc3ccccc23)cc1,nt,nt,i,nt,nt,?
Cc1ccc(Cl)cc1NS(=O)(=O)c1ccc(N2CCCCS2(=O)=O)cc1,nt,nt,i,nt,nt,i
COc1ccccc1CNC(=O)COC(=O)c1cccc(S(=O)(=O)N2CCOCC2)c1,i,nt,i,11.2µM,i,i
O=C(C1=C[C@H](C2CCCCC2)C[C@H](OCCCCO)O1)N1CCN(Cc2ccc3c(c2)OCO3)CC1,5.9µM,i,i,?,12µM,nt
CCOc1cccc2cc(C(=O)NCc3cccnc3)c(=O)oc12,2.33µM,i,i,i,i,i
O=C(NCC1OCCc2ccccc21)c1ccco1 (stereo unspecified),i,i,32µM,i,i,i
